TcdB inh = TcdB glycohydrolase inhibitors, primary screen, biochemical, single point, plate reader; Toxin B (Clostridioides difficile), P18177; TcdB glycohydrolase enzymatic assay; inhibition, % at 9.99 µM; 350,000 compounds, 0.24% hits; AID 652162, 2013; in the data active means inhibition above about 10%
Target sequence (P18177 whole entry, looked up): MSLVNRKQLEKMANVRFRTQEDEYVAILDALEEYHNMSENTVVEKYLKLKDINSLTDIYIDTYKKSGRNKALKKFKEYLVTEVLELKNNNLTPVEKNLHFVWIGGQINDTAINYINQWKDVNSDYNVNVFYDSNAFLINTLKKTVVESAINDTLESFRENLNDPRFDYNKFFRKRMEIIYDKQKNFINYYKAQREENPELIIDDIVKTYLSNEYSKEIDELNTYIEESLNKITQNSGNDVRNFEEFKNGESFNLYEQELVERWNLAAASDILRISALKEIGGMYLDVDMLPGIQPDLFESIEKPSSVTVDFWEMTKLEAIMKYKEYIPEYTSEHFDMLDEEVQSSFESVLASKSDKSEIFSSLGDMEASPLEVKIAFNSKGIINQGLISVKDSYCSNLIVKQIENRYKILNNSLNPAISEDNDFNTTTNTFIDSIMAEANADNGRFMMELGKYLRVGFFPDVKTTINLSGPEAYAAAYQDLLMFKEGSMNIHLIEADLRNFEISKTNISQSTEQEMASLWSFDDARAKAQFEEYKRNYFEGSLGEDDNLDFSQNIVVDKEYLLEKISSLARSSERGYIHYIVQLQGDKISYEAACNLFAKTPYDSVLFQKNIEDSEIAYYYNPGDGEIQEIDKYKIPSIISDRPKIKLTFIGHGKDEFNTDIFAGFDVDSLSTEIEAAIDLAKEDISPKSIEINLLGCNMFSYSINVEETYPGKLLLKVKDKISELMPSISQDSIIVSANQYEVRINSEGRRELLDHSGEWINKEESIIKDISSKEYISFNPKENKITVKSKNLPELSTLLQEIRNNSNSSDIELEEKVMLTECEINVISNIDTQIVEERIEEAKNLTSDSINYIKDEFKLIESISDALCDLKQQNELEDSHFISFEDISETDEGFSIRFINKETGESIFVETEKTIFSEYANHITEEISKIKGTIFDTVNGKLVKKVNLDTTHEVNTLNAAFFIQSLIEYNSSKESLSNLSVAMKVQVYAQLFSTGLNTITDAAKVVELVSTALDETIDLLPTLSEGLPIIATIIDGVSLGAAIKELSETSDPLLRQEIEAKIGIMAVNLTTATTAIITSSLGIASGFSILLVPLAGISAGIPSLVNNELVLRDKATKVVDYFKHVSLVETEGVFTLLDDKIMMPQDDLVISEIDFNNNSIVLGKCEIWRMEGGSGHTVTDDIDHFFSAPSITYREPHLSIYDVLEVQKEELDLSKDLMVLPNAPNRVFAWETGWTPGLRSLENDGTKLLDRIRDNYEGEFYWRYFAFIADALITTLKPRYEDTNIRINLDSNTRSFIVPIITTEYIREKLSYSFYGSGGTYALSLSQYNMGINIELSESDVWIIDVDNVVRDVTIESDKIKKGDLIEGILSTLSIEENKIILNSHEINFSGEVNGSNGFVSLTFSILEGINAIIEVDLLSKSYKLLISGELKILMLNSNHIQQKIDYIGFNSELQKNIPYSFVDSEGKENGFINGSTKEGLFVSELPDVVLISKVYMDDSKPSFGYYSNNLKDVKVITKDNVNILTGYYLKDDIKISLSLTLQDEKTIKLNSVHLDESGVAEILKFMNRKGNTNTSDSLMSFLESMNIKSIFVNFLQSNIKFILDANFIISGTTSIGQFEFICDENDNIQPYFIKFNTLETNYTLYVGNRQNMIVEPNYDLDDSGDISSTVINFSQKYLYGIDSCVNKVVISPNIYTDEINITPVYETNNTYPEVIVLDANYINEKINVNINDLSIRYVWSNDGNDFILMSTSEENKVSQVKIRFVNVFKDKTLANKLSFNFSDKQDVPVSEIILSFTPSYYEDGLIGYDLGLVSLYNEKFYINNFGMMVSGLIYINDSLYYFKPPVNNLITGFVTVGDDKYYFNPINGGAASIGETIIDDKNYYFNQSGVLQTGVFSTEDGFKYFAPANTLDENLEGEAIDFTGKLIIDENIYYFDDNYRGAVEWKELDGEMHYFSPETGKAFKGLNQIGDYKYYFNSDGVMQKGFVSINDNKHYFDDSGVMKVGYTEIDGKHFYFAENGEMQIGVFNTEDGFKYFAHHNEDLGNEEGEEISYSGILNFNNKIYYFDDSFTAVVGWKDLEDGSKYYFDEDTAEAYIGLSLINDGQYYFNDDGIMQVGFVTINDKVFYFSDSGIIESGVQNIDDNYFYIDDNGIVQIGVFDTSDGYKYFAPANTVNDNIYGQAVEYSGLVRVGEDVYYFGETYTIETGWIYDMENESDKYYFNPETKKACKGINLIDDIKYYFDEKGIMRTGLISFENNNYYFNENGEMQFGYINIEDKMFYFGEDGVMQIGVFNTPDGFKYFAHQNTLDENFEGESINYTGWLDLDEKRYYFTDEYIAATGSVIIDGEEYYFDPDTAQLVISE
DUSP3 inh = VHR1 phosphatase inhibitors, primary screen, biochemical, absorbance, uHTS. inhibition, % at 13.3 µM. recombinant VHR phosphatase, pNPP absorbance. 290,000 compounds, 0.52% hits. AID 1654, 2009. Dual specificity protein phosphatase 3 (Homo sapiens), P51452; in the data active means inhibition above about 50%
PrPC TRFRET = inhibitors of human cell surface prion protein PrPC, primary screen, cell-based, TR-FRET. AID 720596, 2013. TR-FRET read-out. Major prion protein (Homo sapiens), P04156. inhibition, % at 13.8 µM. 370,000 compounds, 0.43% hits; in the data active means inhibition above about 24%; further: 0% = median of the test wells and 100% = reference compound wells
Active calls of the source: *; . = no result given; ! = a repeat was not active. Rows were chosen to be rich in hits. Some 0.82% of all compounds tested hit in one or more screens of this group.

SMILES	TcdB inh	DUSP3 inh	PrPC TRFRET
C=CCNC(=O)CSCc1ccc(Br)cc1	1.2	17.5	3.6
COc1ccc2cc(C#N)c(SCC(=O)N3CC(=O)Nc4ccccc43)nc2c1	.	15.0	.
C[C@H](CO)N1C[C@H](C)[C@@H](CN(C)S(=O)(=O)c2cccs2)OCCCC[C@H](C)Oc2ccc(NC(=O)CCC(F)(F)F)cc2C1=O	0.3	.	.
O=C(C[C@@H]1CC[C@@H]2NC[C@H](O)COC[C@H]2O1)NCc1ccc2c(c1)OCO2	-0.4	.	.
CC(C)(C)NC(=O)CSCc1ccc(Br)cc1	1.8	52.9*	1.5
O=c1c2ccccc2nc2n1C(CSc1ccccc1)CS2 (configuration not stated)	1.1	31.9	-1.4
c1ccc(-c2cn3ccccc3n2)cc1	-0.8	.	-1.0
COc1ccc(/C=N/Nc2ncc(Br)cn2)c(OC)c1	0.3	87.8*	0.0
O=C(CNC(=O)c1cccc(F)c1)OCC(=O)N1CCN(C(=O)c2ccco2)CC1	0.5	11.2	1.4
COc1ccccc1/C=C(/CC(=O)NCc1ccccc1)c1nc2ccccc2s1	.	53.8*	-3.3
COCCNc1nc2ccccc2n2cnnc12	0.6	9.5	-5.1
O=C(Nc1ccc2c(c1)[C@H]1C[C@@H](CC(=O)N3CCCCC3)O[C@H](CO)[C@H]1O2)C1CCOCC1	-0.1	.	.
COc1ccccc1CNC(=O)CN(c1ccc(C)cc1)S(=O)(=O)c1c(C)n[nH]c1C	30.7*	14.3	-6.1
C[C@H]1C=C(C(=O)NCc2nc3ccccc3[nH]2)O[C@@H](OCc2ccc(CO)cc2)C1	10.9*!	22.5	-2.2
CN(C)c1ccc2c(c1)[C@H]1C[C@@H](CC(=O)NCc3ccc4c(c3)OCO4)O[C@@H](CO)[C@H]1O2	-29.6	.	.
Cc1ccc(Cc2c(-c3ccc(C)cc3)nc3ccc(Br)cn23)cc1	0.7	.	20.3
COc1ccc(S(=O)(=O)N[C@H]2C=C[C@H](CC(=O)NCc3ccccc3F)O[C@@H]2CO)cc1	-1.8	.	.
COc1ccc(NC(=O)c2c(N)no[n+]2[O-])c(OC)c1	0.6	8.3	0.2
COCC(=O)N1CC2(CN(Cc3cccnc3)C2)c2c(n(C)c3cc(OC)ccc23)[C@H]1CO	0.6	.	.
CO[C@@H]1CN(C)C(=O)c2cc(NC(=O)c3ccccc3F)ccc2OC[C@@H](C)N(C(=O)c2ccccc2F)C[C@@H]1C	0.8	.	.
CNC(=O)N(O)C1N(/N=C/c2cccnc2)C(=S)SC1(C)C (configuration not stated)	2.3	5.1	-1.9
COc1ccc(S(=O)(=O)N(C)C[C@@H]2Oc3c(NC(=O)c4ccncc4)cccc3C(=O)N([C@@H](C)CO)C[C@H]2C)cc1	-0.8	.	.
COc1ccc(Cn2c3nc4ccccc4nc3c3c(=O)n(Cc4ccco4)c(C)nc32)cc1	.	91.2*	.
C[C@@H]1CCCCO[C@H](CN(C)S(=O)(=O)c2ccccc2)[C@@H](C)CN([C@@H](C)CO)C(=O)c2cc(NC(=O)Nc3cccc4ccccc34)ccc2O1	-0.4	.	.
COC(=O)c1ccccc1NC(=O)N1C[C@@H]2C[C@@H](C1)c1cccc(=O)n1C2	-0.2	12.7	4.7
SMILES	TcdB inh	DUSP3 inh	PrPC TRFRET
NC(=O)c1ccc(N=Nc2c(O)c3ccccc3[nH]c2=O)cc1	.	-6.8	.
CCC1CCCCN1CCCNC(=O)C1CCCN(c2ncnc3c2nc2n3CCCCC2)C1 (configuration not stated)	0.5	56.8*	-2.9
CC(C)CCNc1nc(-c2ccco2)c2c(c1C#N)CCCC2	.	59.0*	3.3
C[C@@H]1CN([C@H](C)CO)C(=O)CCCn2cc(nn2)CO[C@H]1CN(C)Cc1cccc2c1OCCCO2	-0.5	.	.
COc1cccc(CNC(=O)C2CCC(CNS(=O)(=O)c3cccc4cccnc34)CC2)c1 (configuration not stated)	1.5	55.5*	-9.2
C[C@@H]1CN([C@H](C)CO)C(=O)Cc2cc(NS(=O)(=O)c3cccs3)ccc2O[C@@H]1CN(C)C	-0.7	.	.
Cc1cc(Br)cn2c(Cc3ccsc3)c(-c3cccc(Cl)c3)nc12	-6.7	.	10.4
Cc1c(C(=O)N/N=C/C(C)C)[nH]c2ccc([N+](=O)[O-])cc12	0.0	55.6*	-11.0
O=C1c2cccnc2-c2ncccc21	.	27.6	-6.0
Cc1cc(=O)oc2cc(OCC(=O)NCCN3CCOCC3)ccc12	1.4	12.3	0.2
COc1ccc(NC(=O)N(C)C[C@H]2Oc3ccc(NC(=O)Cc4cn(C)c5ccccc45)cc3C(=O)N([C@@H](C)CO)C[C@H]2C)cc1	-0.1	.	.
Cc1onc(-c2ccccc2)c1C(=O)N(Cc1ccco1)Cc1cccs1	16.2*	1.2	7.1
Cc1noc(C)c1NC(=O)Nc1ccc2c(c1)C(=O)N([C@H](C)CO)C[C@H](C)[C@H](CN(C)C(=O)CCCN(C)C)OCCCC[C@H](C)O2	-2.0	.	.
CO[C@H]1CN(C)C(=O)c2cc(NC(=O)C3CC3)ccc2OC[C@@H](C)N(Cc2ccccc2)C[C@@H]1C	0.3	.	.
CCCC#Cc1ccc2c(c1)O[C@H](CN(C)Cc1ccncc1)[C@H](C)CN([C@H](C)CO)S2(=O)=O	-1.1	.	.
COc1ccc(-c2nc3ccc([N+](=O)[O-])cc3[nH]2)cc1	13.8*	1.7	-14.7
Cc1ccc(S(=O)(=O)NCCNS(=O)(=O)c2ccc(C)cc2)cc1	1.6	58.2*	3.0
O=C(Cn1nc(C(F)F)cc1C1CC1)N1CCCC1	-0.6	59.1*	-3.1
CO[C@@H]1CN(C)C(=O)c2cc(NC(=O)C3CC3)ccc2OC[C@H](C)N(C(=O)c2ccccc2)C[C@@H]1C	0.9	.	.
CCOc1ccc(-c2cc(C(=O)NCCCn3ccnc3)c3ccccc3n2)cc1	1.0	36.9	-5.8
CCCC(=O)Nc1ccc2c(c1)OC[C@H](C)N(C(=O)c1cnccn1)C[C@@H](C)[C@H](OC)CN(C)C2=O	-0.6	.	.
Cc1nc2cc(OCc3cc(C(=O)NC(C)c4cnn(C)c4)no3)ccc2s1 (configuration not stated)	0.0	51.1*	0.2
Cc1nc2[nH]c(=S)[nH]c(=O)c2nc1C	1.6	.	0.4
Cc1ccc2c(c1)-c1c(cnn1CC(=O)NC(C)CCc1ccco1)CO2 (configuration not stated)	10.8*	7.8	-4.5
O=C(N/N=C\c1cc(Cl)ccc1O)c1ccc(S(=O)(=O)N2CCCCC2)cc1	.	64.4*	3.0
SMILES	TcdB inh	DUSP3 inh	PrPC TRFRET
Cc1ccc(-c2nc3ccc([N+](=O)[O-])cc3[nH]2)cc1	11.9*	6.7	-5.9
COC(=O)c1ccc(/C=C2\CCn3c2nc2cc(C(=O)O)ccc2c3=O)cc1	.	-9.1	.
CC1CCCC=CC2CC(OC(=O)CN(C)C)CC2C(O)C=CC(=O)O1 (configuration not stated)	1.4	.	90.3*
O=C(O)c1cc(-c2cccs2)nc2ccc(F)cc12	-1.0	7.4	9.3
CCOC(=O)Cc1csc(NC(=O)c2cc(C)c(C)s2)n1	-8.8	.	21.5
NC(=O)NOCc1ccc(Cl)cc1Cl	-0.6	9.4	4.3
